Measurements: PubChem BioAssay (NCI)
This is part of a sample that, as a whole, favours compounds with a hit. Of some 83,000 tested, about 20% had one in any assay.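 Results are percent growth after 48 hours of single-concentration exposure. 100 means growth as in untreated cells, lower positive values show inhibition; negative values down to -100 show cell death.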 Values without a mark were called inactive. Activity calls are given as the source filed them. How the source made its calls: active means growth percent below 10; inactive means the rest.

Experiments:
Experiment in all cases: NCI-60 one-dose screen, 48 h (100 = growth as untreated, 0 = no growth, -100 = all killed)
Details in all cases: 10 µM unless noted
[1] = system: HCT-15 colon
[2] = system: HT29 colon
[3] = system: SNB-19 CNS
[4] = system: U251 CNS
[5] = system: PC-3 prostate
[6] = system: SK-MEL-5 melanoma
[7] = system: UACC-62 melanoma
[8] = system: LOX IMVI melanoma
[9] = system: SK-MEL-28 melanoma
[10] = system: SK-MEL-2 melanoma
[11] = system: EKVX NSCLC
[12] = system: SN12C renal
[13] = system: UO-31 renal
[14] = system: TK-10 renal
[15] = system: ACHN renal
[16] = system: CAKI-1 renal
[17] = system: A498 renal
[18] = system: CCRF-CEM leukemia
[19] = system: MOLT-4 leukemia
[20] = system: SNB-75 CNS

Structure (SMILES) | growth [1] | growth [2] | growth [3] | growth [4] | growth [5] | growth [6] | growth [7] | growth [8] | growth [9] | growth [10] | growth [11] | growth [12] | growth [13] | growth [14] | growth [15] | growth [16] | growth [17] | growth [18] | growth [19] | growth [20]
COc1ccccc1/C=C(/C(=O)c1ccccc1)c1ccccc1 | 93.4% | 110% | 90.8% | 96.4% | 92.2% | 99.1% | 82.4% | 87.8% | 108% | 94.5% | 109% | 102% | 75.4% | 119% | 99.8% | 92.8% | 111% | 104% | 75.1% | –
O=C1C=CC(Nc2ccccc2[N+](=O)[O-])C1Nc1ccccc1[N+](=O)[O-] (stereo unspecified) | -86.6% (active) | -32.3% (active) | – | – | 51.6% | 45% | -68.9% (active) | -97.3% (active) | -92.9% (active) | 67.9% | -97.1% (active) | 36.9% | – | -45.3% (active) | -96% (active) | -24.3% (active) | – | 10.5% | 29.4% | 36.9%
Fc1ccc(Cc2ccc(F)cc2)cc1 | 116% | 111% | 102% | 98.5% | 102% | 101% | 101% | 97.9% | 105% | 111% | 105% | 95.7% | 79.7% | 101% | 104% | 94.8% | 99.7% | 107% | 94.5% | –
COc1ccc(-c2cn3c(ccc4ccccc43)n2)cc1 | 92.4% | 108% | 99.3% | 105% | 89.2% | 78% | 85.3% | 95.1% | 117% | 109% | 72.1% | 89.9% | 56.1% | 126% | 81.3% | 92.7% | 116% | 99.2% | 113% | –
CCCCCCCCCc1cc(CN2CCCCC2)c(O)c(CN2CCCCC2)c1 | 52.3% | 40.5% | – | – | 53.7% | 40% | 72.9% | 48.6% | 74% | 86.7% | 37.5% | 71.9% | 44.1% | 81.1% | 63.5% | 57.7% | 75% | 61.7% | 56% | 60.6%
C=CC[N+]1(CC)CCN=C1CCCCCCCCCCCCCCCCC (stereo unspecified) | -88.6% (active) | -100% (active) | – | – | -68.6% (active) | -100% (active) | -86.1% (active) | -96.3% (active) | -76.1% (active) | -74% (active) | -75.7% (active) | – | -65.5% (active) | -94.2% (active) | -86.6% (active) | – | -15.6% (active) | -59.4% (active) | -60% (active) | -92.1% (active)
CCCCCCNC(=O)Oc1ccc(/C(=C(\C)c2ccccc2)c2ccc(OCCN(CC)CC)cc2)cc1 | 4.48% (active) | -16.1% (active) | 63.6% | 38.2% | 45.4% | 41.9% | 18.4% | 67.8% | 61.1% | 86.6% | 90.5% | 73% | 28.8% | 76.1% | 88.1% | 77% | 81.7% | 40.5% | 20.3% | –
C/C(=C(/c1ccc(O)cc1)c1ccc(OCCN(C)C)cc1)c1ccccc1 | 73.9% | 22.1% | 96.1% | 70.5% | 80.3% | 75.1% | 36.8% | 82.8% | 45.3% | 92.3% | 83.6% | 84% | 65% | 81.5% | 89.2% | 84.9% | 102% | 94.3% | 32.8% | –
O=C1c2c[n+](Cc3ccccc3)ccc2-c2nc3ccccc3c3ccnc1c23 | 18.6% | -25% (active) | -72.2% (active) | -77% (active) | -7.15% (active) | -93.9% (active) | -58.5% (active) | -37.1% (active) | -34.3% (active) | -53.6% (active) | -1.66% (active) | -74.2% (active) | -21.8% (active) | -20.2% (active) | -13% (active) | 13.8% | -56.1% (active) | -13.1% (active) | -17.2% (active) | –
Brc1cccc(-c2nc(-c3ccc4c(c3)OCCO4)co2)c1 | 34.5% [25 µM] | 17.1% [25 µM] | 63.1% [25 µM] | 43.3% [25 µM] | 74% [25 µM] | 57.6% [25 µM] | 44.6% [25 µM] | 45.4% [25 µM] | 72.9% [25 µM] | 37.6% [25 µM] | 51.5% [25 µM] | 54% [25 µM] | 70% [25 µM] | 84.7% [25 µM] | 85.4% [25 µM] | 52.3% [25 µM] | 23.5% [25 µM] | 51.6% [25 µM] | 45.4% [25 µM] | –
C=C1C(=O)O[C@H]2[C@H]1CC/C(Cn1cc(Cn3ccc4cc(Cl)ccc43)nn1)=C\CC[C@@]1(C)O[C@@H]21 | -47.1% (active) | -43.3% (active) | 53.5% | 28.9% | 6.92% (active) | 46.9% | 5.99% (active) | -89.5% (active) | -13.3% (active) | 18.1% | 42.4% | 19.4% | -100% (active) | -24.7% (active) | -97.8% (active) | 3.92% (active) | 45% | -27.1% (active) | -22.1% (active) | –
C=C1C(=O)O[C@H]2[C@H]1CC/C(Cn1cc(Cn3ccc4ccccc43)nn1)=C\CC[C@@]1(C)O[C@@H]21 | -34.5% (active) | -13.8% (active) | 71.1% | 48.7% | 40.8% | 30.1% | 33.4% | -82.8% (active) | 14% | 61.5% | 58.6% | 39.8% | -77.2% (active) | 16.8% | -52.9% (active) | 18.3% | 74.3% | -18.6% (active) | -8.31% (active) | –
Cc1ccc(-c2nc(/C=N/Nc3cc(C)nc4ccc(Br)cc34)c(C)o2)cc1 | -83.7% (active) | -70% (active) | -48.9% (active) | -76.4% (active) | 5.84% (active) | 63.8% | 86.4% | -88.5% (active) | -13.5% (active) | 95.8% | 2.6% (active) | -83.4% (active) | -98% (active) | -17.5% (active) | -85.1% (active) | -71.5% (active) | 86.6% | -42.1% (active) | -34.7% (active) | –
C=C(C[n+]1ccccc1)[C@@H]1CC[C@]2(C(=O)OC)CC[C@]3(C)[C@H](CC[C@@H]4[C@@]5(C)CC[C@H](O)C(C)(C)[C@@H]5CC[C@]43C)[C@@H]12 | 106% | 94.5% | 106% | 99% | -77.4% (active) | 96.5% | 91.5% | 92% | 108% | 100% | 104% | 95.4% | 74% | 113% | 96.5% | 90.6% | 123% | 99% | 101% | –
C=C1CC2(OC1=O)C(=O)N(CCCCCCCN1C(=O)C3(CC(=C)C(=O)O3)c3ccccc31)c1ccccc12 (stereo unspecified) | -19.6% (active) | -17.4% (active) | 67.9% | 36.5% | 45.7% | 61.3% | 34.9% | -82.5% (active) | 9.63% (active) | 61.2% | 88.4% | -50.9% (active) | -24.6% (active) | 45.2% | 15.8% | 40.3% | 53.5% | -14.8% (active) | 3.14% (active) | –
CCCCCCCCCCCCNC(=O)[C@H]1CSC(c2ccc(OC)c(F)c2)N1 (stereo partly specified) | -82.3% (active) | -83.1% (active) | -92.6% (active) | -93.4% (active) | -93.8% (active) | -98.1% (active) | -95% (active) | -89.6% (active) | -92.6% (active) | -93.7% (active) | -87.4% (active) | -93% (active) | -99.9% (active) | -96.3% (active) | -100% (active) | -97.8% (active) | -96.3% (active) | -42.5% (active) | -66.9% (active) | –
COc1ccc(C/C(C)=C(\c2ccc(OCCN3CCCCCC3)cc2)c2ccc(OC(=O)C3CCCCC3)cc2)cc1 | 38.7% | -31.8% (active) | 63.3% | 44.1% | 50.7% | 65.4% | 63.5% | 66.8% | 66.9% | 82.1% | 83.5% | 57.1% | 38.6% | 86.4% | 80.8% | 86.7% | 80.4% | 49.7% | 32.3% | –
